# This is a sample that favours compounds with a hit; in the whole collection about 19% have one here.
# DT40 TDP1 CPT = qHTS for Inhibitors of human tyrosyl-DNA phosphodiesterase 1 (TDP1): qHTS in cells in presence of CPT; Potency, µM (top dose mostly 46.2 µM), usual class: inhibitors; chicken DT40 Tdp1-/-;hTDP1 cells + 20 nM CPT, ATP luminescence, 48 h; 420,000 tested, 12% active; further: nearly all actives have a fitted effect of over 55% in size
#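 Chicken DT40 Tdp1-/- cells stably complemented with human TDP1 were seeded at 400 cells/well in medium containing 20 nM camptothecin, exposed to pin-transferred compounds, and grown at 37 °C for at least 48 hr. Viability was read as ATP luminescence.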
# TDP1 cell noCPT = qHTS for Inhibitors of human tyrosyl-DNA phosphodiesterase 1 (TDP1): qHTS in cells in absence of CPT; DT40 Tdp1-/- hTDP1 cells, no CPT, ATP luminescence, 48 h; Potency, µM (highest dose often 46.2 µM), most hits filed as inhibitors; 420,000 tested, 15% active; further: nearly all actives have a fitted effect of over 55% in size
#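 Stably hTDP1-transfected Tdp1-null chicken DT40 cells were treated with library compounds minus camptothecin and grown for at least 48 hr at 37 °C, after which cellular ATP was quantified by luminescence.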
# IL1B secr inh = qHTS for Inhibitors of Inflammasome Signaling: IL-1-beta AlphaLISA Primary Screen | THP-1 LPS/ATP IL-1B secretion, AlphaLISA, 16 h; active compounds read low | activity change, % at 57.5 µM | 360,000 tested, 4.7% active; in the data active means activity change below about -50%; inconclusive means mostly about -30% to -49%
#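 Secreted IL-1B measured by AlphaLISA bead assay after 16 h compound exposure of THP-1 cells; compounds (final up to 57.5 uM) added 1 h before LPS (250 ng/mL) and ATP (1.25 mM) stimulation; lower signal means less secretion.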
# TDP1 inh = qHTS Assay for Inhibitors of Tyrosyl-DNA Phosphodiesterase (TDP1); recombinant TDP1, AlphaScreen DNA substrate cleavage; Potency, µM (doses to about 130 µM), most hits filed as inhibitors; 350,000 tested, 0.28% active; AID 485290, 2010; further: nearly all actives have a fitted effect of over 40% in size
# Target sequence (Q9NUW8 whole entry, looked up): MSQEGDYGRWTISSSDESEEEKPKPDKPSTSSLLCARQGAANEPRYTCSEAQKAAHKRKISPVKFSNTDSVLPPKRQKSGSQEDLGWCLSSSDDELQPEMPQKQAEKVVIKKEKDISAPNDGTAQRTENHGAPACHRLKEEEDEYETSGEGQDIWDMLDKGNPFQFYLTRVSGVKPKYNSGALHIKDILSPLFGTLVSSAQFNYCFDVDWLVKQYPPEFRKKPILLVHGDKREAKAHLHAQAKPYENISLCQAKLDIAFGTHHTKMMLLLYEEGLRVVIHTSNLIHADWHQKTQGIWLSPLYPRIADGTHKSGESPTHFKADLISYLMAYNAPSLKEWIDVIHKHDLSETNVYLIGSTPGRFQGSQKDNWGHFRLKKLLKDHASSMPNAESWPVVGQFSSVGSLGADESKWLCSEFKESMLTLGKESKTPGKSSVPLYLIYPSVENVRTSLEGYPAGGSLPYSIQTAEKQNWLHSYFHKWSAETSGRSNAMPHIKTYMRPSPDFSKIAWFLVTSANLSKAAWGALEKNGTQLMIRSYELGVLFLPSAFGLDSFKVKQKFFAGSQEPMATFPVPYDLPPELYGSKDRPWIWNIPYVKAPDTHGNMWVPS
#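 Here, a 5' biotin and 3' phosphotyrosine-FITC DNA oligonucleotide reports Tdp1 activity: intact substrate bridges AlphaScreen beads, while cleavage leaves a 3' phosphate and drops signal. All incubations at room temperature.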
# HepG2 viability = qHTS for Inhibitors of TGF-b: Cytotox Counterscreen. HepG2 CAGA-GFP viability, ATP luminescence, 18 h. Potency, µM (series often up to 46.1 µM), usual class: cytotoxic. 410,000 tested, 0.76% active. AID 588856, 2011
#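 CellTiter-Glo luminescence gave cytotoxicity after 18 hours at 37 degrees C. The cells were HepG2 CAGA-GFP in 1% FBS DMEM, stimulated with 500 pg/mL TGF-beta after compound addition. %Activity was normalised to no-cell wells (complete cell-killing) and DMSO (no toxicity), and curves were fitted and classified.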
# TGFb SMAD3 inh = qHTS for Inhibitors of TGF-b | 410,000 tested, 1.2% active | Potency, µM (series often up to 46.1 µM), usual class: inhibitors | HepG2 CAGA-GFP TGF-b/SMAD3 reporter, GFP fluorescence, 18 h; TGF-beta stimulated, 500 pg/mL final; further: nearly all actives have a fitted effect of over 65% in size
#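 Smad-responsive CAGA-GFP expression was quantified in HEPG2 cells exposed to compounds and 500 pg/mL final TGF-beta for 18 h at 37 degrees C; unstimulated wells defined full inhibition.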
# Hits are given with their value; - = inactive; ? = inconclusive; . = not tested or not shown; ! = a repeat was not active; [ ] = remark or other dose. Unless noted, the call rests on the fitted dose curve; in most records, active means well fitted curve in the direction sought with a large enough effect; inconclusive means small, poorly fitted or top-dose-only effect, or another doubt; inactive means no such curve, though single readings can be large; an effect the other way counts as inactive or inconclusive.
SMILES,DT40 TDP1 CPT,TDP1 cell noCPT,IL1B secr inh,TDP1 inh,HepG2 viability,TGFb SMAD3 inh
CCOc1ccc(-c2cc3nc(C4CCN(C(=O)OC(C)(C)C)CC4)c(C(=O)Nc4ccc(C)cc4C)cn3n2)cc1,18µM,21µM,.,-,-,-
CN1CCN(c2ccnc(N(C)CCCCCCN)n2)CC1,12.6µM,?,.,.,-,-
CC(C)(C)c1ccc(C(=O)C[n+]2cccc(Br)c2)cc1,?,?,.,.,-,-
CN1C(=O)[C@H]2[C@@H](c3ccc(C(F)(F)F)cc3)N[C@]3(CCCN(Cc4ccc(C(F)(F)F)cc4)C3=O)[C@H]2C1=O,23.1µM,18.4µM,-,.,-,-
CCc1c(C)c(C#N)c2nc3ccccc3n2c1NCc1ccco1,23µM,?,-,-,-,-
Cc1ccccc1OCC(O)Cn1c(=N)n(CCN2CCOCC2)c2ccccc21 (stereo not drawn),?,?,-53.5!,-,-,-
CCc1nc2c(OCCC3CCCCC3)cccn2c1N(C=O)Cc1ccccc1,16µM,?,-,.,-,?
Cc1ccc(/C=N/NC(=O)c2ccccc2OCc2ccc(F)cc2)o1,5.8µM,2.91µM,-,-,-,-
Cc1nc2cc(C(=O)O)ccc2s1,-,-,-,-,-,-
O=C(CSc1n[nH]c(=O)n1-c1cccnc1)Nc1ccccc1Cl,-,-,-,-,-,-
O=C(NCC1CCCO1)c1ccc2c(c1)N(Cc1ccc(F)cc1)CCS2 (stereo not drawn),?,?,-,-,-,-
COc1ccc2[nH]c(-c3ccc(F)cc3F)cc(=O)c2c1,.,.,.,-,.,.
CCOc1ccc(-n2cc(-c3ccccc3)c3c(N4CCN(c5ccccc5OC)CC4)ncnc32)cc1,11.6µM,16.4µM,.,-,-,-
CN1CCN(c2nc(-c3ccccc3)ncc2S(C)(=O)=O)CC1,-,-,-,.,-,-
COC(=O)Cc1c(C)c2ccc(OCC(=O)N3CCCC3)c(C)c2oc1=O,?,-,-,-,-,-
COC(=O)/C=C1/N/C(=N\c2nc(C)cc(C)n2)N(c2cccc(C)c2)C1=O,?,?,-69,-,-,?
COC(=O)C[C@H]1CC[C@H](NC(=O)Nc2ccccc2F)[C@@H](CO)O1,23.1µM,23.1µM,-,.,.,.
COc1ccc(-c2cc(C(=O)Nc3ccccc3O)c3ccccc3n2)cc1OC,-,?,-,-,-,-
COc1cccc(-c2ccnc(-n3ncc(C(=O)NCc4cccnc4)c3C3CC3)n2)c1,-[9.04 µM],?,.,.,.,.
Cc1ccccc1-n1c(/C=C/c2c(C)n(C)c3ccccc23)nc2ccccc2c1=O,6.5µM,8.2µM,.,-[12.3 µM],-,-
O=C(CSc1nn(-c2ccccc2)c(=S)s1)Nn1cnnc1,-,-,-,-,-,-
COc1ccc(N2CCN(C(=O)C3CCN(S(=O)(=O)c4cnc[nH]4)CC3)CC2)cc1,-,-,.,-,-,-
CCCCn1c(N)c(N(CCC(C)C)C(=O)CC2CCCC2)c(=O)[nH]c1=O,-,-,-,-,-,-
O=C(NNC(=O)C(O)(c1ccccc1)c1ccccc1)C1CC1,-,-,-,-,-,-
O=C(Cn1cc(/C=C\[N+](=O)[O-])c2ccccc21)Nc1ccccc1,20.6µM,14.6µM,-95.7,-,11.2µM,8.91µM
O=C(CC(c1ccccc1)c1ccco1)N1CCCCC1 (stereo not drawn),.,.,.,-,.,.

# Screening results from PubChem.
